# Experimental data taken from PubChem BioAssay (EPA / NIEHS).
# Inconclusive results are not listed. The source made the active and inactive calls. The calls were made as follows, unless noted: active = hit-call score of the fitted dose curve at least 0.9, where 1 is the maximum; inactive = score below 0.9.
# Columns and labels:
# [1] = molecular target: Retinoic acid receptor RXR-alpha (Homo sapiens) (UniProt P19793); test: ATG_RXRa_TRANS: Attagene TRANS-FACTORIAL HepG2 Assay for human Retinoid X Receptor alpha (RXRa) (AID 2283012; active = hit-call score of the fitted dose curve at least 0.9, where 1 is the maximum)
# Chain of Retinoic acid receptor RXR-alpha (Homo sapiens) (P19793 whole entry, looked up, the tested form may be a part): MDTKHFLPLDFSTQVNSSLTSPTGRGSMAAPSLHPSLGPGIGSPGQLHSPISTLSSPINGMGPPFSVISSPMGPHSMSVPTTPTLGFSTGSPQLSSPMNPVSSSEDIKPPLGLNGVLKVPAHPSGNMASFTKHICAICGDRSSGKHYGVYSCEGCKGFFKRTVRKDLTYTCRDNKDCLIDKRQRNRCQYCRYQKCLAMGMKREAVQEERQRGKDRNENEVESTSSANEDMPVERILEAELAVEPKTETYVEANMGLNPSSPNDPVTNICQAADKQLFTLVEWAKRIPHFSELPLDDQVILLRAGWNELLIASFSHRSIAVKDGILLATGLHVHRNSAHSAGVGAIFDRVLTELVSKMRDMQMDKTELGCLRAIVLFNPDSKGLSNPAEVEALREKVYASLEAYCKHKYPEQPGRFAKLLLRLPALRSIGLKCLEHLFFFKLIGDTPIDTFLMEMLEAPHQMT
# Summary of the method: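 Cells (HepG2) carried transiently transfected GAL4-responsive reporter units. Following a 24 h chemical incubation, reporter mRNA induction was read via RT-PCR fragment analysis; DMSO served as negative control and baseline.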
# [2] = molecular target: human Retinoid X Receptor beta (RXRb), RXRB (gene 6257) (UniProt P28702); test: ATG_RXRb_TRANS: Attagene TRANS-FACTORIAL HepG2 Assay for human Retinoid X Receptor beta (RXRb) (AID 2283013; active = hit-call score of the fitted dose curve at least 0.9, where 1 is the maximum)
# Chain of human Retinoid X Receptor beta (RXRb), RXRB (gene 6257) (P28702 whole entry, looked up): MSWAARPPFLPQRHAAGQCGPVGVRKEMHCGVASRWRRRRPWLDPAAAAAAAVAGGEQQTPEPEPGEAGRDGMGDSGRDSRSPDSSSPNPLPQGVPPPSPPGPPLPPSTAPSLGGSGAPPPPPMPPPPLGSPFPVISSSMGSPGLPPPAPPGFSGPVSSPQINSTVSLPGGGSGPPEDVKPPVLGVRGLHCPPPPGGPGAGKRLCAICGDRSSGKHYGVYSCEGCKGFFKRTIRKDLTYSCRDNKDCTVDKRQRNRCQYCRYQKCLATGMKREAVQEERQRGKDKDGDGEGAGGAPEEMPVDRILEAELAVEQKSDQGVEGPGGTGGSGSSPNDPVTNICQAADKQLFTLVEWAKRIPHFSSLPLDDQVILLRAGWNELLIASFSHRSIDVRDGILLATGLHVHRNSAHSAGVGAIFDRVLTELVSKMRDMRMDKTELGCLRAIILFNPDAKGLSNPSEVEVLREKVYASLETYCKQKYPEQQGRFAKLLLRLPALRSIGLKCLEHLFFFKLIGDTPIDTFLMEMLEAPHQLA
# Summary of the method: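 Multiplexed TRANS reporter assay in HepG2; 24 h dosing; reporter mRNA by RT-PCR/CE fluorescence; gain-of-signal relative to DMSO.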
# [3] = molecular target: human Thyroid Receptor alpha (THRa1), THRA (gene 7067) (UniProt P10827); test: ATG_THRa1_TRANS: Attagene TRANS-FACTORIAL HepG2 Assay for human Thyroid Receptor alpha (THRa1) (AID 2283014; active = hit-call score of the fitted dose curve at least 0.9, where 1 is the maximum)
# Chain of human Thyroid Receptor alpha (THRa1), THRA (gene 7067) (P10827 whole entry, looked up, the tested form may be a part): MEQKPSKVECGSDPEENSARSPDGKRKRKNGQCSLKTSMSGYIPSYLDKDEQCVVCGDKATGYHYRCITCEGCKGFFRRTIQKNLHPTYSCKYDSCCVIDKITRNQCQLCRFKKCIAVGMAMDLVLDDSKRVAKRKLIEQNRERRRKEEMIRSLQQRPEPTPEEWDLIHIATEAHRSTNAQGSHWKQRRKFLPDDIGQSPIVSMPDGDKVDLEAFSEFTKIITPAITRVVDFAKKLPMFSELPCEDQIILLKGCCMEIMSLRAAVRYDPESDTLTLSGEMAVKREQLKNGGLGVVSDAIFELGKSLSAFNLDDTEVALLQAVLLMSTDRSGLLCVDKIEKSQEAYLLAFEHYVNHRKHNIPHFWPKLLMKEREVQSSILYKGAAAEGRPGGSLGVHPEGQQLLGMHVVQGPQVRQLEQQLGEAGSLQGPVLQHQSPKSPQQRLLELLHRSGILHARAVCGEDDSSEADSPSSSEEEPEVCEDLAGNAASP
# Summary of the method: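 HepG2 cells transiently transfected with multiplexed GAL4-UAS reporter units for exogenous chimeric THRa1-Gal4; reporter mRNA measured 24 h after dosing by RT-PCR, 6-FAM labelling, HpaI digestion and capillary electrophoresis. Gain-of-signal fitted versus DMSO baseline.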
# [4] = read-out: E-selectin (Homo sapiens) (UniProt P16581); test: BSK_3C_Eselectin: BioMAP Diversity Plus: 3C Assay for Eselectin Biomarker Activity (AID 2283015); settings: primary human endothelial cells (HUVEC); actives raise or lower the signal;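 as to outcome: cell surface E-selectin protein quantified by ELISA 24 h after dosing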
# Summary of the method: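 Primary human umbilical vein endothelial cells (3C system) were dosed with chemical and cell-surface E-selectin measured by ELISA 24 h later. Bidirectional curve fitting used DMSO as negative control and baseline.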
# [5] = read-out: Monocyte Chemoattractant Protein-1 (MCP1), CCL2 (gene 6347); test: BSK_3C_MCP1: BioMAP Diversity Plus: 3C Assay for Monocyte Chemoattractant Protein-1 (MCP1) Biomarker Activity (AID 2283017); settings: primary human endothelial cells (HUVEC); actives raise or lower the signal
# Summary of the method: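 Primary human umbilical vein endothelial cells (3C system) were exposed to test chemical for 24 h, after which MCP-1 was quantified by ELISA. Activity was fitted bidirectionally against DMSO as negative control and baseline.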
# [6] = read-out: Monocyte Chemoattractant Protein-1 (MCP1), CCL2 (gene 6347); test: BSK_4H_MCP1: BioMAP Diversity Plus: 4H Assay for Monocyte Chemoattractant Protein-1 (MCP1) Biomarker Activity (AID 2283018); settings: primary human endothelial cells (HUVEC); actives raise or lower the signal
# Summary of the method: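 Readout: MCP-1 ELISA on compound-treated HUVEC, sampled 24 h post-dosing. Baseline and negative control DMSO; bidirectional fit. Overt toxicity checked alongside by sulforhodamine B protein staining at time of biomarker measurement.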
# [7] = read-out: Human Leukocyte Antigen - DR isotype (HLADR), HLA-DRA (gene 3122); test: BSK_3C_HLADR: BioMAP Diversity Plus: 3C Assay for Human Leukocyte Antigen - DR isotype (HLADR) Biomarker Activity (AID 2283019); settings: primary human endothelial cells (HUVEC); actives raise or lower the signal;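 as to outcome: ELISA of cell-surface HLA-DR on HUVEC 24 h after dosing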
# Summary of the method: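 Primary human umbilical vein endothelial cells (3C system) were dosed with compound and cell-surface HLA-DR was quantified by ELISA at 24 h. Activity was fitted bidirectionally against DMSO as negative control and baseline.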
# [8] = read-out: Interleukin-8 (IL8), CXCL8 (gene 3576); test: BSK_3C_IL8: BioMAP Diversity Plus: 3C Assay for Interleukin-8 (IL8) Biomarker Activity (AID 2283020); settings: primary human endothelial cells (HUVEC); actives raise or lower the signal
# Summary of the method: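 Human vascular endothelial cells (umbilical vein) in the 3C system; IL-8 level detected by ELISA at 24 h post-dose, with DMSO as baseline.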
# [9] = read-out: Monokine induced gamma interferon (MIG), CXCL9 (gene 4283); test: BSK_3C_MIG: BioMAP Diversity Plus: 3C Assay for Monokine induced gamma interferon (MIG) Biomarker Activity (AID 2283021); settings: primary human endothelial cells (HUVEC); actives raise or lower the signal;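 as to AC50: MIG protein level measured by immunoassay in the treated endothelial cultures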
# Summary of the method: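 After 24 h of treatment, human umbilical vein endothelial cultures (3C system) had their MIG biomarker level determined by ELISA, with DMSO serving as negative control.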
# [10] = molecular target: human Vitamin D Receptor (VDR), VDR (gene 7421) (UniProt P11473); test: ATG_VDR_TRANS: Attagene TRANS-FACTORIAL HepG2 Assay for human Vitamin D Receptor (VDR) (AID 2283022; active = hit-call score of the fitted dose curve at least 0.9, where 1 is the maximum)
# Chain of human Vitamin D Receptor (VDR), VDR (gene 7421) (P11473 whole entry, looked up, the tested form may be a part): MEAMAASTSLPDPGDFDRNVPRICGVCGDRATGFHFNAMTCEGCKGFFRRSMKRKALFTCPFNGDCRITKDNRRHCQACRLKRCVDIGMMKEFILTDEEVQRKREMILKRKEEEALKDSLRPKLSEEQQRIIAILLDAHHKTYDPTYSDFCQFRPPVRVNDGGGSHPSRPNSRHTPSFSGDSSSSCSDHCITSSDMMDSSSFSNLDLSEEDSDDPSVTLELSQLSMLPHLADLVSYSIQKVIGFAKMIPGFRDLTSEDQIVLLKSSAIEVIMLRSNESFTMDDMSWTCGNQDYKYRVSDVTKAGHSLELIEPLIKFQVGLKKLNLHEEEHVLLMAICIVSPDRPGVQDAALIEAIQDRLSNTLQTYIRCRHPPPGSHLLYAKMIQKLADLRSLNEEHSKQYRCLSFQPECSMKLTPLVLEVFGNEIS
# Summary of the method: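 HepG2 cells were transiently transfected with multiple GAL4-UAS reporter units, so signal reflects exogenous chimeric receptor-Gal4 activity. After 24 h compound exposure, reporter mRNA was measured by RT-PCR, fluorescent labelling and capillary electrophoresis, fitted for gain of signal versus DMSO.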
# [11] = BSK_3C_SRB: Viability Assessment in the BioMAP Diversity Plus: 3C Assay (AID 2283023); settings: primary human endothelial cells (HUVEC);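 also: fitted both ways against DMSO so a hit may be signal rise or drop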
# Summary of the method: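 Primary human umbilical vein endothelial cells in the 3C system were read 24 h after compound dosing. Total protein was stained with 0.1% sulforhodamine B after 10% TCA fixation and read at 560 nm, with bidirectional fitting against DMSO as baseline.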
# [12] = read-out: Matrix Metallopeptidase 1 (MMP1), MMP1 (gene 4312); test: BSK_BE3C_MMP1: BioMAP Diversity Plus: BE3C Assay for Matrix Metallopeptidase 1 (MMP1) Biomarker Activity (AID 2283024); settings: primary human bronchial epithelial cells; actives raise or lower the signal
# Summary of the method: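 Dose cells, wait 24 h, run MMP1 ELISA; cells are human bronchial epithelial primaries. Both increases and decreases relative to DMSO counted.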
# [13] = BSK_3C_Vis: BioMAP Diversity Plus: 3C Assay for Morphology Visualization (AID 2283025); settings: primary human endothelial cells (HUVEC);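 also: fitted both ways so gain or loss versus DMSO counts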;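 as to AC50: light microscopy image of cell morphology used as background control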
# Summary of the method: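 Endothelial cells from human umbilical vein were treated with test chemicals for 24 h and inspected by light microscopy for changes in cell conformation.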
# [14] = read-out: Pselectin, SELP (gene 6403); test: BSK_4H_Pselectin: BioMAP Diversity Plus: 4H Assay for Pselectin Biomarker Activity (AID 2283026); settings: primary human endothelial cells (HUVEC); actives raise or lower the signal
# Summary of the method: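 Human vascular endothelium from umbilical vein; P-selectin measured by ELISA at 24 h post-dose, with cytotoxicity checked by sulforhodamine B total-protein staining in parallel cultures (0.1% SRB after 10% TCA fixation, read at 560 nm).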
# [15] = read-out: Thrombomodulin, THBD (gene 7056); test: BSK_3C_Thrombomodulin: BioMAP Diversity Plus: 3C Assay for Thrombomodulin Biomarker Activity (AID 2283029); settings: primary human endothelial cells (HUVEC); actives raise or lower the signal
# Summary of the method: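 Thrombomodulin ELISA, human primary HUVEC, 24 h post-dose; data fitted in both directions relative to DMSO.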
# [16] = read-out: Urokinase-type plasminogen activator receptor (uPAR), PLAUR (gene 5329); test: BSK_4H_uPAR: BioMAP Diversity Plus: 4H Assay for Urokinase-type plasminogen activator receptor (uPAR) Biomarker Activity (AID 2283030); settings: primary human endothelial cells (HUVEC); actives raise or lower the signal
# Summary of the method: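 Primary human umbilical vein endothelial cells were exposed to chemical for 24 h before cell-surface uPAR was quantified by ELISA. Activity was fitted bidirectionally against the DMSO negative control baseline.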
# [17] = read-out: Vascular endothelial growth factor receptor 2 (Homo sapiens) (UniProt P35968); test: BSK_4H_VEGFRII: BioMAP Diversity Plus: 4H Assay for Vascular endothelial growth factor receptor 2 (VEGFR2) Biomarker Activity (AID 2283031); settings: primary human endothelial cells (HUVEC); actives raise or lower the signal;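 as to AC50: cell-surface VEGFR2 protein level quantified by ELISA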
# Summary of the method: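 Primary human umbilical vein endothelial cells in the BioMAP 4H system were dosed with test chemical, and 24 h later VEGFRII was measured by ELISA. Activity was fitted bidirectionally against DMSO as negative control and baseline.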
# [18] = BSK_BE3C_SRB: Viability Assessment in the BioMAP Diversity Plus: BE3C Assay (AID 2283028); settings: primary human bronchial epithelial cells
# Summary of the method: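 Human primary bronchial epithelial cells were exposed to test chemicals for 24 h. Total protein in parallel cultures was then measured by staining with 0.1% sulforhodamine B after 10% TCA fixation, with absorbance read at 560 nm. Activity was fitted bidirectionally against DMSO.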
# [19] = read-out: Interleukin-1 alpha (IL1a), IL1A (gene 3552); test: BSK_BE3C_IL1a: BioMAP Diversity Plus: BE3C Assay for Interleukin-1 alpha (IL1a) Biomarker Activity (AID 2283016); settings: primary human bronchial epithelial cells; actives raise or lower the signal
# Summary of the method: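 Cultures of primary human bronchial epithelial cells receive test chemical. After 24 h, IL-1a is quantified by ELISA, while parallel wells are fixed in TCA and SRB-stained for total protein. Changes in either direction are fitted relative to DMSO.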
# [20] = BSK_4H_SRB: Viability Assessment in the BioMAP Diversity Plus: 4H Assay (AID 2283027); settings: primary human endothelial cells (HUVEC);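 also: cells exposed to compound for 24 h before staining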;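 as to AC50: curves fitted both ways versus DMSO so AC50 may be loss or gain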
# Summary of the method: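 Human umbilical vein endothelial cells, 24 h after chemical dosing; total protein measured by 0.1% sulforhodamine B staining after 10% TCA fixation, read at 560 nm. Bidirectional fitting against DMSO.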
# Chain of E-selectin (Homo sapiens) (P16581 whole entry, looked up): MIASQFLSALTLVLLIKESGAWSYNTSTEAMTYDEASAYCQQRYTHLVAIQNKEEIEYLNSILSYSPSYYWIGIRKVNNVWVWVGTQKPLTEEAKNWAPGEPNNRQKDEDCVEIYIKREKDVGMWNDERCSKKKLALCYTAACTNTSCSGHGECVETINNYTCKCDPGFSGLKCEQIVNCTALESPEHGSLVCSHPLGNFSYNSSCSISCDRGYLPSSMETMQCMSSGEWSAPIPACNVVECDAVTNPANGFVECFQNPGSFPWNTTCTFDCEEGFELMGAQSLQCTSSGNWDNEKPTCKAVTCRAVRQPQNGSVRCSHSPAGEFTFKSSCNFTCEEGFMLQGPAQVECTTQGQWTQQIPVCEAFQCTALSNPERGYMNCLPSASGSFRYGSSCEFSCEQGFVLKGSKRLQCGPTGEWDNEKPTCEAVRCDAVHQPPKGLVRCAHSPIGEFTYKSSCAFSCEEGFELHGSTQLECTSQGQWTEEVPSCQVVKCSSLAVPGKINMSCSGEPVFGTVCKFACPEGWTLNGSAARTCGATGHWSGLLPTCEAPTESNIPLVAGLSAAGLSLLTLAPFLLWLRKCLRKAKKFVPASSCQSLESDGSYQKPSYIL
compound,measurement,setting,value
CCc1ccc(CCOc2ccc(CC3SC(=O)NC3=O)cc2)nc1 (stereo not given),outcome,[1],inactive
same,outcome,[2],inactive
same,outcome,[3],inactive
same,outcome,[4],inactive
same,outcome,[5],inactive
same,outcome,[6],inactive
same,outcome,[7],inactive
same,outcome,[8],inactive
same,outcome,[9],inactive
same,outcome,[10],inactive
same,outcome,[11],inactive
same,outcome,[12],inactive
same,outcome,[13],inactive
same,outcome,[14],inactive
same,outcome,[15],inactive
same,outcome,[16],inactive
same,outcome,[17],inactive
O=C(O)c1ccccc1C(c1ccc(O)cc1)c1ccc(O)cc1,outcome,[1],inactive
same,outcome,[2],inactive
same,outcome,[3],inactive
same,outcome,[4],inactive
same,outcome,[5],inactive
same,outcome,[6],inactive
same,outcome,[7],inactive
same,outcome,[8],inactive
same,outcome,[9],inactive
same,outcome,[11],inactive
same,outcome,[12],inactive
same,outcome,[13],inactive
same,outcome,[14],inactive
same,outcome,[18],inactive
same,outcome,[15],inactive
same,outcome,[16],inactive
same,outcome,[17],inactive
CCN(CC)CCNc1ccc(CNC=O)c2sc3ccc(OC)cc3c(=O)c12,AC50,[1],1.85 µM (active)
same,AC50,[2],0.45 µM (active)
same,outcome,[3],inactive
same,AC50,[4],27.3 µM (active)
same,AC50,[19],29.3 µM (active)
same,AC50,[5],19.4 µM (active)
same,AC50,[6],20 µM (active)
same,AC50,[7],13.4 µM (active)
same,AC50,[8],16.4 µM (active)
same,AC50,[10],1.47 µM (active)
same,AC50,[11],17.7 µM (active)
same,AC50,[12],20 µM (active)
same,AC50,[13],14.4 µM (active)
same,AC50,[14],14.3 µM (active)
same,AC50,[20],25.4 µM (active)
same,outcome,[18],inactive
same,outcome,[15],inactive
same,AC50,[16],9.57 µM (active)
same,AC50,[17],20 µM (active)
CCCCCCCCCCCCN1CCCC1=O,outcome,[1],inactive
same,outcome,[2],inactive
same,outcome,[3],inactive
same,AC50,[4],31.8 µM (active)
same,AC50,[5],32.7 µM (active)
same,AC50,[6],27.8 µM (active)
same,AC50,[7],30.2 µM (active)
same,AC50,[8],29.4 µM (active)
same,AC50,[9],36.7 µM (active)
same,outcome,[10],inactive
same,AC50,[11],33.6 µM (active)
same,AC50,[12],31.7 µM (active)
same,AC50,[13],37.3 µM (active)
same,AC50,[14],30 µM (active)
same,outcome,[15],inactive
same,AC50,[16],34.9 µM (active)
same,outcome,[17],inactive
CCc1nn(C2CCCCC2)c2cc(C3(C#N)CCC(C(=O)O)CC3)ccc12 (stereo not given),outcome,[1],inactive
same,outcome,[2],inactive
same,AC50,[4],9.4 µM (active)
same,outcome,[19],inactive
same,AC50,[5],10.6 µM (active)
same,outcome,[6],inactive
same,AC50,[7],20 µM (active)
same,AC50,[8],7 µM (active)
same,outcome,[9],inactive
same,outcome,[10],inactive
same,AC50,[11],5.08 µM (active)
same,outcome,[12],inactive
same,AC50,[13],39 µM (active)
same,AC50,[14],4.25 µM (active)
same,AC50,[20],5.87 µM (active)
same,outcome,[15],inactive
same,AC50,[16],4.94 µM (active)
same,outcome,[17],inactive
CCCCCCCC(=O)O,outcome,[1],inactive
same,outcome,[2],inactive
same,outcome,[3],inactive
same,outcome,[4],inactive
same,outcome,[5],inactive
same,outcome,[6],inactive
same,outcome,[7],inactive
same,outcome,[8],inactive
same,outcome,[9],inactive
same,outcome,[10],inactive
same,outcome,[11],inactive
same,outcome,[12],inactive
same,outcome,[13],inactive
same,outcome,[14],inactive
same,outcome,[20],inactive
same,outcome,[18],inactive
same,outcome,[15],inactive
same,outcome,[16],inactive
same,outcome,[17],inactive
OC1CCCCC1,outcome,[1],inactive
same,outcome,[2],inactive
same,outcome,[3],inactive
same,outcome,[4],inactive
same,outcome,[5],inactive
same,outcome,[6],inactive
same,outcome,[7],inactive
same,outcome,[8],inactive
same,outcome,[9],inactive
same,outcome,[10],inactive
same,outcome,[11],inactive
same,outcome,[12],inactive
same,outcome,[13],inactive
same,outcome,[14],inactive
same,outcome,[18],inactive
same,outcome,[15],inactive
same,outcome,[16],inactive
same,outcome,[17],inactive
